Screening results from PubChem.
Only a selection was taken, and hits are over-represented in it overall.
Dicer processing – blocks human Dicer maturation of pre-miR-21. Q9UPY3. cat-ELCCA pre-miR-21 Dicer processing, chemiluminescence; hits give high values. z-score at 25 µM. 6% of 47,000 active; in the data active means z-score above about 3, passing the limit was not always enough;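 further: higher signal means more uncleaved substrate so more Dicer inhibition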
Target sequence (Q9UPY3 whole entry, looked up): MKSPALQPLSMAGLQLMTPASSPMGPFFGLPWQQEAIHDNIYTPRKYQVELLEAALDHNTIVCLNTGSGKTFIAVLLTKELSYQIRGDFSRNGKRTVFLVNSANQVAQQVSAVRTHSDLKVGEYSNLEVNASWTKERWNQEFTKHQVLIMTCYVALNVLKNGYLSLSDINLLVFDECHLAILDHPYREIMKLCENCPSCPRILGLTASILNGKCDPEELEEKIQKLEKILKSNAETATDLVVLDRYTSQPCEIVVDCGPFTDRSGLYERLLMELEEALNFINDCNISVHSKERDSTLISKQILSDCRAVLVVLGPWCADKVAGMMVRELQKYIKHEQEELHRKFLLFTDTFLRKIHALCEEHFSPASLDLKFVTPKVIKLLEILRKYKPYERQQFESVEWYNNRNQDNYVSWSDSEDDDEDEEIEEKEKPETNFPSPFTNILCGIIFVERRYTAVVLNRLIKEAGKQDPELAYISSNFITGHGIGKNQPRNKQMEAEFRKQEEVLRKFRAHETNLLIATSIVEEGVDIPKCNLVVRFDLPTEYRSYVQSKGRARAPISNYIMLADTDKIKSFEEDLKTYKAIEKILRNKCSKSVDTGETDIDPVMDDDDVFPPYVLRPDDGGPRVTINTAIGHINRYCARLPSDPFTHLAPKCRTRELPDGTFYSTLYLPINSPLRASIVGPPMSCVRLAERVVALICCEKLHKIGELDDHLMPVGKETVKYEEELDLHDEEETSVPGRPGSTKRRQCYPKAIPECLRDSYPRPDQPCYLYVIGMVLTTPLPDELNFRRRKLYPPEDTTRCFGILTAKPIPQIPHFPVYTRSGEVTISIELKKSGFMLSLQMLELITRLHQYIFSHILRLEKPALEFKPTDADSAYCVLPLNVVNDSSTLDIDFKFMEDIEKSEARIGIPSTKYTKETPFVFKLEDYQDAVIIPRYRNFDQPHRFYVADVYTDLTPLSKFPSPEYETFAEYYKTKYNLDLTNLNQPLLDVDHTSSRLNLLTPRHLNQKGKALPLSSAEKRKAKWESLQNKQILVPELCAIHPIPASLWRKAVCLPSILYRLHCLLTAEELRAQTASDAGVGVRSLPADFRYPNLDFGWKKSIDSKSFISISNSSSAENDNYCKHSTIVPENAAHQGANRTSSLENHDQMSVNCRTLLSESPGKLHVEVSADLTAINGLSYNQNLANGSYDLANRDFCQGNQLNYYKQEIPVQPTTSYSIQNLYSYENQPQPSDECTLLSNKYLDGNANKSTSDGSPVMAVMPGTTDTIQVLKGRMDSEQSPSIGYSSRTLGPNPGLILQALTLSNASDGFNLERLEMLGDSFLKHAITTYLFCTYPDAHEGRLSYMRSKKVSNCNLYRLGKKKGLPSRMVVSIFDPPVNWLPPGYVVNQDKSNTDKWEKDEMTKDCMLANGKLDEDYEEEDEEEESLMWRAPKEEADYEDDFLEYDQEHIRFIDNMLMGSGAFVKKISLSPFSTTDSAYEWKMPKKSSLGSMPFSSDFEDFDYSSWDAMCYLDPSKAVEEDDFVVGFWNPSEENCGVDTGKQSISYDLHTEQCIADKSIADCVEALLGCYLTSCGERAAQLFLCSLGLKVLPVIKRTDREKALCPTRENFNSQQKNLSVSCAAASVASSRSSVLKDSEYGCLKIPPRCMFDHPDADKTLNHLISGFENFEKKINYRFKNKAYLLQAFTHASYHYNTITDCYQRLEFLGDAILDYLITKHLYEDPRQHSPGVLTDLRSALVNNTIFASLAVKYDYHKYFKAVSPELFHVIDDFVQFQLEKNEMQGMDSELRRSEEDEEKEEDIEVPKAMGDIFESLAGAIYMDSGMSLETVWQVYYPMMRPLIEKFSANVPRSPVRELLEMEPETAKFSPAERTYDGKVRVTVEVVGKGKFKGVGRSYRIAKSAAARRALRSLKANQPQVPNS
A number is an active result; - = inactive.

SMILES | Dicer processing
CC(=O)OC[C@@H]1O[C@H](n2cnc3c(=O)[nH]c(N)nc32)[C@@H](OC(C)=O)[C@H]1OC(C)=O | -
O=C(Nc1ccccc1)Nc1nc(-c2ccc(F)c(F)c2)cs1 | -
COc1ccc(C2(C)SCc3cc(C)c(C)cc3CS2)cc1 | -
COCCOC(=O)c1c(C)oc2ccc(OC)cc12 | -
O=C(c1ccccc1)N1CCN(C2=NS(=O)(=O)c3ccccc32)CC1 | -
O=C1CC(Nc2ccc(N3CCOCC3)cc2)C(=O)N1c1ccccc1F (configuration not stated) | -
COc1ccc(C2C3CCc4ccccc4C3=NN2C(=O)c2cccs2)cc1 (configuration not stated) | -
CCCc1cnc(N2CCN(S(C)(=O)=O)CC2)nc1 | 3.49
CCOC(=O)CSC(=S)Nc1ccc(Cl)cc1 | -
CSC(SC)=C(C#N)S(=O)(=O)c1ccc(Cl)cc1 | 3.2
Cc1ccc(-c2cnc(NCc3cc(Br)ccc3F)n2C)cc1 | -
COc1ccc(-c2c(C(F)(F)F)oc3cc(OC(C)=O)ccc3c2=O)cc1OC | -
COc1cc(Cl)c(NC(=O)c2ccc(Cl)cc2)c(Cl)c1 | -
CC(C)S(=O)(=O)c1nnn(-c2cc(Cl)cc(Cl)c2)c1N | -
COC(=O)c1ccc(C(=O)Nc2c(C(N)=O)oc3ccccc23)cc1 | 3.6
Oc1ccccc1Nc1nc(NCc2ccco2)c2ccccc2n1 | 3.11
O=C(c1cnn2c1NC(c1ccc(Br)cc1)CC2C(F)(F)F)N1CCCCC1 (configuration not stated) | 3.31
Oc1ccccc1-c1nc(/C=C/c2ccccc2)no1 | -
Cc1ccccc1CN1C(=O)C(O)(CC(=O)c2cccs2)c2cc(Cl)ccc21 (configuration not stated) | 5.3
CN(C)/C=N/NS(=O)(=O)c1ccccc1 | -
CN1CCN(C2Cc3ccccc3Sc3ccc(Cl)cc32)CC1 (configuration not stated) | -
COc1cccc(C2C(C#N)=C3N=C(N)c4ccccc4N3C3=C2C(=O)CC(C)(C)C3)c1 (configuration not stated) | -
COc1ccc(Oc2coc3cc(OC(=O)c4ccc(F)cc4)ccc3c2=O)cc1 | -
COCCCN1C(=O)C(=O)/C(=C(\O)c2ccc(F)cc2)C12C(=O)N(C)c1ccccc12 (configuration not stated) | -
CCN(CC)c1ccc(Nc2nc(-c3ccccn3)cs2)cc1 | -
SMILES | Dicer processing
CN(C)CCCN1C(=O)C(O)=C(C(=O)c2ccco2)C1c1ccc(Cl)cc1 (configuration not stated) | -
Cc1ccc2nc(-c3ccc(NC(=O)c4c(-c5ccccc5Cl)noc4C)cc3)sc2c1 | -
Cc1ccc(C)n1-c1cc([N+](=O)[O-])ccc1N1CCN(S(=O)(=O)c2cn(C)cn2)CC1 | 4.8
CCOC(=O)c1cnn(C(=O)Cc2cccc(OC)c2)c1N | -
CC(C)(C)NC1CC(=O)N(c2ccccc2)C1=O (configuration not stated) | -
O=C(Nc1ccc(F)cc1)Nc1nc(-c2ccc(F)c(F)c2)cs1 | 3
Cc1nc(-c2ccc(S(=O)(=O)NCc3nc(-c4ccc(C(F)(F)F)cc4)no3)s2)cs1 | -
Cc1nn(-c2ccc([N+](=O)[O-])cc2)c2[nH]c3ccccc3c(=O)c12 | 4.16
O=C1CC(c2ccccc2)CN1C(=O)c1ccccc1Cl (configuration not stated) | -
CC1CCN(c2nc3ccccc3nc2SCC(=O)N2CCN(C3CCCC3)CC2)CC1 | -
CC(=O)Oc1ccc(C2C(C(=O)OCC(C)C)=C(C)NC3=C2C(=O)CC(c2ccccc2)C3)cc1 (configuration not stated) | 7.03
CCOc1ccc(S(=O)(=O)Nc2cc(Cl)c3oc4c(c3c2)C(=O)CCC4)cc1 | -
COC(=O)c1cn(C(=O)c2cnn3c(C(F)F)cc(-c4ccc(OC)cc4)nc23)c2ccccc12 | -
Nc1c2cnc(N3CCCC3)nc2nc(=O)n1-c1ccc(Cl)cc1 | -
Oc1cccc(Nc2nc(-c3cccnc3)cs2)c1 | -
COc1ccc(-c2nc(C#N)c(N3CCCCC3)o2)cc1 | -
COc1ccccc1-c1nc(C)c2c(C)c(C#N)sc2n1 | -
CCNC(=S)Nc1ccc(Cl)cc1Cl | -
Cc1cc(C)nc(SCCC(=O)O)n1 | 3.23
C=CCNc1nc2c(c(=O)[nH]c(=O)n2C)n1CCO | -
COc1ccc(CCNC(=S)NCCc2ccccc2)cc1OC | -
CC(=O)NC(C)Cc1c[nH]c2ccccc12 (configuration not stated) | -
O=S(=O)(c1ccc(-n2cccn2)cc1)N(Cc1ccccn1)Cc1ccccn1 | -
COC(=O)C(C)SCC(=O)Nc1c(C)cccc1C (configuration not stated) | -
O=C(CC1(O)C(=O)N(Cc2ccc(Cl)cc2)c2ccccc21)c1ccc2c(c1)OCO2 (configuration not stated) | -
CC(C)(C)c1ccc(-c2ncc(-c3cccc([N+](=O)[O-])c3)s2)cc1 | -
O=C(O)CNC(=O)c1cccc(Cl)c1 | -
